Source: PubChem BioAssay
The list is not random: actives were taken first. Their share in the collection is about 1.9%.
GRK2 inh: human GRK2 inhibition via aptamer displacement | P25098 | bead flow cytometry, FAM-aptamer displacement from GRK2 | actives 0.59% (n = 330,000) | inhibition of aptamer binding, % at 10 µM;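 active = inhibition of aptamer binding above 40%, roughly 3 SD of noise, on plates passing a quality check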;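 note: median bead fluorescence of bound FAM aptamer so fluorescent compounds give negative values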
PERK inh: blocks human PERK kinase; actives 0.17% (n = 220,000); CHO PERK-DD fusion, SEAP luminescence translation reporter; inhibition, % at 5.6 µM; Q9NZJ5;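 active = inhibition above the mean inhibition of all tested compounds plus 3 SD, set separately per screening campaign, cut at about 2.9% in these data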;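 note: PERK kinase domain activated by AP20187 dimerizer at 100 nM; 0% = DMSO with dimerizer and 100% = rapamycin at 8.4 µM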
PABP FP inh: blocks human PABP binding to poly(A) RNA; P11940; fluorescence polarization; inhibition, % at 35 µM; actives 1% (n = 290,000);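 note: calls also rest on retests at 20 µM and on dose response follow-up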
Target sequence (P11940 whole entry, looked up): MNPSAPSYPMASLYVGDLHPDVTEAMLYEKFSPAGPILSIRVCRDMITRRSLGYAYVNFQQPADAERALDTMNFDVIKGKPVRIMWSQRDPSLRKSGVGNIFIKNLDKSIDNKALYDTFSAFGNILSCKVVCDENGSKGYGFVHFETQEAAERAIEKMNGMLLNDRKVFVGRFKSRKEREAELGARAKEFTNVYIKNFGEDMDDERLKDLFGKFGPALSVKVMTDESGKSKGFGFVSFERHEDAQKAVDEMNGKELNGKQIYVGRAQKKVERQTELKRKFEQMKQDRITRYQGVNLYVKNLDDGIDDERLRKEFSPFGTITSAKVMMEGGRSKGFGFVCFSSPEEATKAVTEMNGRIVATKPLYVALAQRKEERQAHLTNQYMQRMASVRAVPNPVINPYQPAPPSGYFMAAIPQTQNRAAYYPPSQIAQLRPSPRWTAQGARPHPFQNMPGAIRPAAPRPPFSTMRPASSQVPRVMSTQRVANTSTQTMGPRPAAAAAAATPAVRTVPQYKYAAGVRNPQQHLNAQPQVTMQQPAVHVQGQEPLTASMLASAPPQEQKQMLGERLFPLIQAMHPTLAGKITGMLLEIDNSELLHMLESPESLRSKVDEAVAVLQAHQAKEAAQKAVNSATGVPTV
eIF4H FP inh: inhibitors of RNA binding by human eIF4H; Q15056; eIF4H fluorescence polarization binding assay; inhibition, % at 35 µM; actives 0.94% (n = 290,000); AID 2012;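 note: calls also rest on retests at 20 µM and on dose response follow-up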
PABP1 MLLE inh: blocks PAM2 peptide binding to the PABP1 MLLE domain; P11940; GST-MLLE / FITC-PAM2 fluorescence polarization; inhibition, % at 20 µM; actives 0.36% (n = 360,000); AID 588489; in the data active = inhibition above about 35%, passing the limit was not always enough;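 note: plate controls were DMSO wells with GST-MLLE for no effect and wells lacking GST-MLLE protein for full effect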
* hit, by the source's call; u = inconclusive; x = not tested or not shown. Unless noted, the rule behind the calls is not given here.

SMILES | GRK2 inh | PERK inh | PABP FP inh | eIF4H FP inh | PABP1 MLLE inh
CC1=CC(=O)C(Sc2ccc(C)cc2)=CC1=O | x | x | x | x | 35*
N#Cc1c(-c2ccco2)cc(-c2ccccn2)nc1N | 2 | 0 | 63* | 70* | -26
Cn1c(=O)c2c(SCc3ccccc3)nc(-c3ccco3)nc2n(C)c1=O | x | 4.2* | 4 | -7 | x
O=C(O)CSc1cc(NS(=O)(=O)c2ccc(Br)cc2)c2ccccc2c1O | 3 | x | 7 | 6 | 46*
CCCN(CC(=O)Nc1ccccc1C)C(=O)COC(=O)CSc1ccc([N+](=O)[O-])cc1 | 0 | x | x | x | 40*
Cc1[nH]c2c(C)cccc2c1CC(=O)O | 3 | 1 | 54 | 7.2* | -4
Cc1ccc(-c2nc(CN(Cc3cnn(C)c3)C(C)C)c(C)o2)o1 | 4 | 2 | -2 | 9 | 5
Cc1nc(-c2ccccc2)sc1-c1ccn[nH]1 | 3 | -1 | 64* | u | -3
Cc1oc(-c2ccccc2Cl)nc1CS(=O)(=O)CC(=O)NCCc1ccccc1 | 1 | x | 1 | -1 | 6
CCN(CC)c1ccc(NC(=O)CSc2nc(C)cc(=O)[nH]2)cc1 | 0 | x | -8 | -8 | 10
COc1ccc(CNS(=O)(=O)c2cn(C)c(=O)n(C)c2=O)cc1 | 0 | x | 2 | -2 | 7
Cc1ccc(C(=O)OC(C)C(=O)NC(C)CCc2ccccc2)o1 (stereo not given) | 0 | x | x | x | -10
N#Cc1cnn(-c2cccc(Cl)c2)c1-n1cccc1 | 0 | 2 | 9 | -16 | 4
Cc1cccc(NC(=O)c2c(O)c3ccccc3n(C)c2=O)c1 | 0 | x | -2 | -9 | 7
CC(Sc1nnc(N)s1)C(=O)NC1CCCCC1C (stereo not given) | 0 | x | x | x | 1
O=C(Nc1ccccc1C(=O)N1CCOCC1)c1ccc(F)cc1 | 1 | 0 | 2 | -1 | -3
CC(=O)N1CCC(C(=O)OCc2ccccc2F)(c2ccccc2)CC1 | 3 | x | -2 | -6 | 2
CN1CCN(S(=O)(=O)c2ccc(NC(=S)NC(=O)C(C)(C)C)cc2)CC1 | 1 | 0 | -10 | -3 | 40*
Oc1ccc(CN2CCCCC2)c2cccnc12 | 3 | -1 | -11 | 85* | 16
c1coc(-c2nn3c(Cn4nnc5ccccc54)nnc3s2)c1 | 0 | 0 | -11 | 5 | 38*
CCc1nc(SCC(=O)c2ccccc2)c2ccccc2n1 | 3 | 0 | 14 | 4 | 41*
O=c1cc(-c2ccc([N+](=O)[O-])cc2)nc2cc(-c3ccc(Cl)cc3)[nH]n12 | 58* | 0 | 2 | 49 | x
CCn1nc([N+](=O)[O-])c2c(-c3nc4ccccc4o3)c(N)n(CCCOC)c2c1=O | 0 | 0 | 52* | 70* | 11
COc1ccc(CCC(=O)Nc2ccc(S(=O)(=O)N3CCCC3)cc2)cc1OC | 0 | x | x | x | -20
CN1C(=O)c2ccc(N(C)C)cc2C1=O | 3 | 0 | 11 | 25 | 0
SMILES | GRK2 inh | PERK inh | PABP FP inh | eIF4H FP inh | PABP1 MLLE inh
CC(OC(=O)Cc1ccsc1)C(=O)Nc1ccc(C(N)=O)cc1 (stereo not given) | 0 | x | x | x | -4
CCC(Sc1nc(-c2ccccc2)cc(=O)[nH]1)C(=O)O (stereo not given) | 0 | 3.0* | 7 | 6 | 6
O=C(/C=C/c1ccc(O)c(O)c1)OC1C(O)CC(OC(=O)/C=C/c2ccc(O)c(O)c2)(C(=O)O)CC1O (stereo not given) | 1 | 1 | -1 | 7 | -12
Cc1ccc(OCCNC(=O)Cc2ccc(S(=O)(=O)N3CCOCC3)s2)cc1 | 0 | x | -6 | -5 | -9
Oc1ccc(/C=N/Nc2ccc(Cl)nn2)c(O)c1O | 6 | x | 55* | 80* | 40
COc1ccccc1C=NN=Cc1ccccc1OC | x | x | x | x | 0
COc1cc2cc3c(N)c(C(=O)NCc4ccco4)sc3nc2cc1OC | 0 | 0 | 109* | 82* | 4
Cc1cccc(OCCNC(=O)CCNS(=O)(=O)c2ccc3ccccc3c2)c1 | 0 | x | x | x | 11
O=C(NCc1ccco1)c1cccn2c(=O)c3cc4ccccc4cc3nc12 | x | 0 | 64 | 25 | x
